The results in this text go back to PubChem BioAssay (NCI).

The structures appear in SMILES notation. The panel holds about 83,000 compounds, 20% with a hit somewhere; the sample as a whole holds those more often.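 In brief: 96-well plates, 48 h treatment, single concentration, percent growth endpoint.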 A number with no mark means an inactive call. Calls of active or inactive are those of the source. Rule for the calls: active = growth percent below 10; inactive = the rest.

Some test systems named below: HCT-15 colon; HT29 colon; SNB-75 CNS; SNB-19 CNS; U251 CNS; PC-3 prostate; SK-MEL-5 melanoma; UACC-62 melanoma; SK-MEL-28 melanoma; SK-MEL-2 melanoma; EKVX NSCLC; SN12C renal; TK-10 renal; ACHN renal; CAKI-1 renal; CCRF-CEM leukemia; MOLT-4 leukemia; LOX IMVI melanoma; A498 renal; UO-31 renal.
Test in all cases: NCI-60 one-dose screen, 48 h (100 = growth as untreated, 0 = no growth, -100 = all killed)
What all share (conditions): 10 µM unless noted

Turning to `N#C/C(=C\c1ccc(Cl)cc1)n1nnc2cc(F)c(F)cc21`, the growth in the experiment on HCT-15 colon is 2% (active); in the experiment on HT29 colon, 9.95% (active); in the experiment on SNB-75 CNS, 15.9%; in the experiment with SNB-19 CNS, 34.5%; with U251 CNS, 18.1%; in the experiment on PC-3 prostate, 30.9%. The growth in the experiment with SK-MEL-5 melanoma is 8.38% (active); in the experiment with UACC-62 melanoma it was 21%; with SK-MEL-28 melanoma it was 29.6%; with SK-MEL-2 melanoma, 38.6%; in the experiment on EKVX NSCLC, 59.3%; with SN12C renal, 8.61% (active). For the same molecule, the growth in the experiment with TK-10 renal was 16.9%; in the experiment with ACHN renal, 9.15% (active); in the experiment on CAKI-1 renal, 18%; in the experiment with CCRF-CEM leukemia, -8.83% (active); with MOLT-4 leukemia it was 1.3% (active).
On to `O=C1c2cccc3c(-c4ccc5c(c4)ncn5C4CCCCC4)ccc(c23)C(=O)N1CCO`, for which the growth is 98.5% in the experiment on HCT-15 colon; 83.6% in the experiment on HT29 colon; 98.1% in the experiment on SNB-19 CNS; 93.2% with U251 CNS; 85% in the experiment on PC-3 prostate; 62% in the experiment on SK-MEL-5 melanoma. Further, the growth with UACC-62 melanoma is 74.4%; with LOX IMVI melanoma, 87.4%; with SK-MEL-28 melanoma it was 116%; in the experiment with SK-MEL-2 melanoma, 89.5%; with EKVX NSCLC, 76.4%; in the experiment with SN12C renal it was 93.8%. In addition, the growth in the experiment with TK-10 renal was 101%; in the experiment with ACHN renal, 94.7%; with CAKI-1 renal it was 77.5%; in the experiment on A498 renal, 103%; in the experiment on CCRF-CEM leukemia, 79%; in the experiment with MOLT-4 leukemia, 71.9%.
Take `Cn1c(N2NC(=O)C(N=Nc3ccc(S(N)(=O)=O)cc3)C2=O)nc(-c2ccco2)c(C#N)c1=O` (stereo not drawn): the growth is 61.7% in the experiment with HCT-15 colon; 85.3% in the experiment with HT29 colon; 99.7% in the experiment with SNB-19 CNS; 96.9% in the experiment on U251 CNS; 82.9% with PC-3 prostate; 98% with SK-MEL-5 melanoma. The growth is 83.5% in the experiment with UACC-62 melanoma; 76.8% in the experiment on LOX IMVI melanoma; 102% with SK-MEL-28 melanoma; 117% in the experiment with SK-MEL-2 melanoma; 107% in the experiment on EKVX NSCLC; 92.6% in the experiment on SN12C renal. Further, the growth in the experiment with UO-31 renal is 63.2%; with TK-10 renal it was 131%; in the experiment on ACHN renal it was 81.6%; in the experiment with CAKI-1 renal it was 69.8%; with A498 renal, 122%; with MOLT-4 leukemia it was 4.74% (active).
`CCOC(=O)Nc1ccc(-c2ccc3c(c2)NC(=O)/C3=C\c2ccc[nH]2)cc1`: the growth in the experiment with HCT-15 colon was 84.6%; in the experiment on HT29 colon it was 105%; in the experiment with SNB-19 CNS, 99.3%; in the experiment on U251 CNS it was 87.9%; in the experiment on PC-3 prostate it was 101%; in the experiment on SK-MEL-5 melanoma, 99.2%. Also, the growth with UACC-62 melanoma is 101%; in the experiment with LOX IMVI melanoma, 97.2%; in the experiment with SK-MEL-28 melanoma, 111%; in the experiment with SK-MEL-2 melanoma, 114%; with EKVX NSCLC it was 30.8%; in the experiment with SN12C renal, 102%. Besides, the growth with UO-31 renal is 72.6%; in the experiment on TK-10 renal, 77%; in the experiment with ACHN renal, 100%; with CAKI-1 renal, 93.7%; with CCRF-CEM leukemia it was 98.3%; in the experiment with MOLT-4 leukemia, 98.8%.
Regarding `O=C(Cc1ccc(/C=C/C(=O)c2ncc[nH]2)cc1)Nc1ccc(Cl)cc1`, the growth was -25% (active) with HCT-15 colon; 0.843% (active) in the experiment with HT29 colon; 4.9% (active) in the experiment with SNB-19 CNS; -60.6% (active) in the experiment with U251 CNS; 39% in the experiment on PC-3 prostate; 52.5% in the experiment with SK-MEL-5 melanoma. Also, the growth in the experiment with UACC-62 melanoma was 41.2%; in the experiment on LOX IMVI melanoma, -37.1% (active); with SK-MEL-28 melanoma it was 67.9%; with SK-MEL-2 melanoma it was 94.9%; in the experiment on EKVX NSCLC, 65.2%; in the experiment on SN12C renal, 7.28% (active). In addition, the growth with UO-31 renal is 2.84% (active); in the experiment with TK-10 renal, 59.8%; in the experiment with ACHN renal, 42.7%; in the experiment on CAKI-1 renal it was 32.1%; in the experiment on CCRF-CEM leukemia it was -6.35% (active); with MOLT-4 leukemia it was 5.1% (active).
On to `O=C(Cc1ccccc1)NNc1nc(Cl)nc(N2CCN(C(c3ccccc3)c3ccccc3)CC2)n1`, for which the growth is 44.7% in the experiment with HCT-15 colon; 72.6% in the experiment with HT29 colon; 94% with SNB-19 CNS; 99.9% with U251 CNS; 81.5% in the experiment with PC-3 prostate; 99.8% with SK-MEL-5 melanoma. For the same molecule, the growth with UACC-62 melanoma was 91.9%; with LOX IMVI melanoma, 61.9%; in the experiment with SK-MEL-28 melanoma, 101%; in the experiment on SK-MEL-2 melanoma, 99.8%; with EKVX NSCLC, 91.9%; in the experiment with SN12C renal, 97.1%. The growth in the experiment with UO-31 renal was 96.7%; in the experiment on TK-10 renal, 96%; in the experiment on ACHN renal, 94.9%; in the experiment on CAKI-1 renal it was 84.4%; in the experiment on CCRF-CEM leukemia, 11.1%; with MOLT-4 leukemia, 36.3%.
Take `CCOC(=O)c1cc(C#N)n2ccc3ccccc3c12`: the growth in the experiment on HCT-15 colon is 96.6%; with HT29 colon it was 101%; with SNB-19 CNS, 92.7%; in the experiment on U251 CNS, 96.9%; in the experiment with PC-3 prostate, 102%; in the experiment on SK-MEL-5 melanoma it was 97.4%. Also, the growth was 91.5% in the experiment with UACC-62 melanoma; 95.7% in the experiment with LOX IMVI melanoma; 106% in the experiment with SK-MEL-28 melanoma; 106% with SK-MEL-2 melanoma; 90.9% in the experiment on EKVX NSCLC; 94.5% with SN12C renal. Also, the growth is 101% in the experiment on UO-31 renal; 91.3% in the experiment on TK-10 renal; 109% with ACHN renal; 90.2% in the experiment with CAKI-1 renal; 88% with A498 renal; 98.8% with CCRF-CEM leukemia. For the same molecule, the growth with MOLT-4 leukemia is 96.2%.
For the molecule `COc1cc(/C=C/c2cc(O)c(C(C)=O)c(O)c2)cc2c1O[C@]1(C)CC[C@@H](O)C(C)(C)[C@H]1C2`, the growth in the experiment with HCT-15 colon is 42.8%; in the experiment with HT29 colon, 34.9%; in the experiment with SNB-75 CNS, 7.67% (active); in the experiment with SNB-19 CNS, 56.4%; in the experiment with U251 CNS it was 36.1%; in the experiment on PC-3 prostate it was 45.2%. Also, the growth is 65.2% in the experiment on SK-MEL-5 melanoma; 38.7% in the experiment on UACC-62 melanoma; 31.4% in the experiment on SK-MEL-2 melanoma; 90.7% with EKVX NSCLC; 82.5% in the experiment on SN12C renal; 29.7% with UO-31 renal. The growth in the experiment with TK-10 renal is 94.7%; in the experiment with ACHN renal it was 65%; in the experiment with CAKI-1 renal it was 45%; in the experiment with CCRF-CEM leukemia, 37.6%; in the experiment on MOLT-4 leukemia, 20.2%.
